# PubChem BioAssay (NCI)
# Compounds without any hit were thinned out: in the full panel of roughly 83,000, 20% have a hit.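 Each cell line was grown in a 96-well plate and treated with one concentration of compound for 48 hours. Values below 10 were considered active.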 Values without a mark were called inactive. Active and inactive are the calls of the source.
# System: HL-60(TB) leukemia
# Assay: NCI-60 one-dose screen, 48 h (100 = growth as untreated, 0 = no growth, -100 = all killed)
# Conditions: 10 µM unless noted
row,Structure (SMILES),growth
1,COC(=O)/C(=C\c1c(C)[nH]c2ccccc12)S(=O)(=O)c1ccccc1,-27.3% (active)
2,CC1CCC(C)N(C)C1 (stereo not given),96.2%
3,CN(C)CCN=c1nc2c(c(N)n1-c1ccccc1)c(=S)n(-c1ccccc1)c(=S)n2-c1ccccc1,36.6%
4,COc1ccc(OC)c(NC(=O)c2sc3nc4c(cc3c2N)C(=O)CCC4)c1,88.4%
5,COc1ccccc1CNCCCCCCCCCCCCN1C(=O)c2ccc3c4c(ccc(c24)C1=O)C(=O)N(CCCCCCCCCCCCNCc1ccccc1OC)C3=O,85.8%
6,c1ccc(-c2nc3ccccc3s2)cc1,99.5%
7,Cc1ccc(Cc2cnc(NC(=O)c3ccc4noc(-c5ccccc5)c4c3)s2)cc1,97.7%
8,C=C(C)[C@@H]1C[C@@H]2Cc3ccc(Cl)c(C)c3N1O2,3.4% (active)
9,O=C(/C=C/c1cccnc1)NCCCCC1CCCN(C(=O)c2ccccc2)C1 (stereo not given),63.6%
10,COc1ccc(/C(CS(=O)(=O)c2ccccc2)=N\O)cc1,99.5%
11,COc1ccc(/C(=N/O)c2cc(OC)c(OC)c(OC)c2)c(OC)c1N,-24.6% (active)
12,CCCCCCCC/C=C\CCCCCCCCOc1ccc(CC(=O)NCC[N+]2(C)CCOCC2)cc1,-14% (active)
13,COc1ccc(-c2nc3sc(-c4ccccc4)cn3n2)cc1,67.4%
14,CN1C(=O)C(=Cc2coc3ccc(Br)cc3c2=O)C(=O)N(C)C1=O,111%
15,COc1ccc2c(c1)oc1c(C)c3c(c(C)c12)C(=O)N(CCOS(C)(=O)=O)C3=O,93.6%
16,CC1=CC2c3oc(-c4ccccc4)c(C(=O)c4ccccc4)c3CNC2C=C1 (stereo not given),84.3%
17,CCCCN1CCCC[C@@H]1C(=O)N[C@H](C(=O)N(C)[C@H](CCc1nc(C(=O)N[C@@H](Cc2ccccc2)C[C@H](C)C(=O)OC)cs1)C(C)C)C(C)C,5.08% (active)
18,C#CC[C@@H]1C[C@]2(C)[C@H]3CC=C4[C@H]5[C@@H](C)[C@H](C)CC[C@]5(C(=O)NCCCCCCCCN)CC[C@@]4(C)[C@]3(C)CC[C@H]2C(C)(C)[C@H]1OC(C)=O,-15.1% (active)
19,CCC(C)Nc1ccc(NC(C)CC)cc1 (stereo not given),57.5%
20,Cc1cc2nc3[nH]c4ccccc4c3nc2cc1C,55.2%

row,Structure (SMILES),growth
1,O=C1C=Cc2ccccc2/C1=C/c1[nH]c(=O)[nH]c1O,43.3%
2,NS(=O)(=O)c1ccc(CCn2c(SCC(=O)N/N=C/c3cc4ccccc4[nH]3)nc3ccccc3c2=O)cc1,35.2%
3,CCN(CC)CCOc1ccccc1-n1c(C)ccc1-c1ccccc1,22.4%
4,N#Cc1c(-c2ccc(Cl)cc2)nc(N=Nc2c(O)[nH]c3ccc(Cl)cc23)nc1N1CCOCC1,104%
5,COc1cc2nc(-c3ccc(C(F)(F)F)cc3)cc(OCCN3CCCCC3)c2cc1OC,58.6%
6,C=CC(=O)Nc1cc2c(Nc3ccc(F)c(Cl)c3)ncnc2cc1OCCCN1CCOCC1,-26.7% (active)
7,N#C/C(=C\c1ccccn1)c1nc2cc(Cl)ccc2s1,52%
8,CC(=O)Oc1ccc(Nc2c3ccccc3nc3ccccc23)cc1,-5.02% (active)
9,CCCCC/C(C)=N\NC(N)=S,96.5%
10,O=C(CCc1nnc(-c2c(Cl)cccc2Cl)o1)c1nc2ccccc2[nH]1,-33.8% (active)
11,COc1cc(OC)c(/C=C/C(=O)c2c(OC)cccc2OC)c(OC)c1,7.89% (active)
12,O=C1Nc2ccccc2/C1=C/C(=O)c1ccc(N2CCCC2)cc1,-10.8% (active)
13,CCCOCc1cn[nH]n1,105%
14,O=C(O)CSCc1nc2ccccc2[nH]1,136%
15,CCOc1ccc(/C=C(\C#N)c2cc3ccccc3[nH]2)cc1,43.7%
16,Cc1ccc(-[n+]2c3cc(N)c(C)cc3nc3cc(C)c(Nc4ccccc4)cc32)cc1,-20.6% (active)
17,COc1cc(OC)cc(-c2n/c(=C\c3c(O)[nH]c4ccc(Cl)cc34)cc3c2=Nc2ccccc2-3)c1,90.2%
18,CCOC(=O)C1CN(Cc2ccccc2)C(=O)C1=O (stereo not given),7.35% (active)
19,CN1CCN(c2ccc3nc4c(nc3c2C(F)(F)F)C(=O)c2ncccc2C4=O)CC1,-50.4% (active)
20,c1cc[n+](Cc2ccnc3ccccc23)cc1,84.7%
